15 molecules from PubChem BioAssay AID1224852 (National Center for Advancing Translational Sciences (NCATS), 2016) can be followed below.

The structures appear in SMILES notation. Inconclusive results are not listed. Active and inactive are the calls of the source. Calls follow the shape of the dose curve; as a rule, active = well fitted curve in the direction sought with a large enough effect (not every such curve was filed as active); inconclusive = small, poorly fitted or top-dose-only effect, or effect the other way, or another doubt; inactive = no such curve, though single readings can be large or run the other way.

This assay can be described thus: Cell viability assay for measurement of the protective activity of small molecules against cell death caused by Zika virus infection in human neural progenitor cells (hNPCs).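 Also: 0% = ZIKV-infected cells without compound and 100% = uninfected cells.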 The settings on record: hNPC ZIKV-induced death protection, ATP luminescence, 72 h; series mostly up to 46.1 µM; protection, negative = more death: at the top concentration. In outline:
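Luminescent ATP content after 72 h ZIKV infection (2 FFU/cell) of hNPCs, compounds added 1 h before virus. Protection expressed as percent inhibition of the infection-induced drop in cell viability.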
Take `Clc1ccccc1-c1nc(-c2ccncc2)no1`: the “protection, negative = more death” value is -34% (inactive). With `Cc1c(NC(=O)c2ccc(C(C)(C)C)cc2)cccc1-c1cn(C)c(=O)c(Nc2ccc(C(=O)N3CCOCC3)cc2)n1`, the “protection, negative = more death” value was -49.7% (inactive). For the molecule `C[C@@H](N)c1ccc(C(=O)Nc2ccnc3[nH]ccc23)cc1`, the “protection, negative = more death” value is -39.7% (inactive). The figure for `CCCCCCCCCCCC(=O)[O][Sn]([CH2]CCC)([CH2]CCC)[O]C(=O)CCCCCCCCCCC` is 9.07% (inactive); for `O=c1cc(-c2ccccc2)oc2cc(O)cc(O)c12` it is -30.1% (inactive); for `O=C(Nc1cc2cc[nH]c2cn1)c1ccccc1` it is -76.8% (inactive). Consider `Cc1csc(NC(=O)c2sc3nc4c(c(C(F)(F)F)c3c2N)CCC4)n1`, for which the “protection, negative = more death” value was -75.6% (inactive). Then `COc1cccc2c1C(=O)c1c(O)c3c(c(O)c1C2=O)C[C@@](O)(C(=O)CO)C[C@@H]3O[C@H]1C[C@H](N)[C@H](O[C@@H]2CCCCO2)[C@H](C)O1`, with -84.3% (inactive); and `Oc1cc(O)cc(/C=C/c2ccc(O)c(O)c2)c1`, with -63.8% (inactive); and `COc1cc(NC(C)CCCN)c2ncccc2c1` (stereo not given), with -55.6% (inactive).

In the case of `CC(C)Oc1ccc2c(=O)c(-c3ccccc3)coc2c1`, the “protection, negative = more death” value was -49.1% (inactive).

In the case of `CC[C@@]1(O)C[C@H](O[C@H]2C[C@H](N(C)C)[C@H](O[C@H]3C[C@H](O)[C@H](O[C@H]4CCC(=O)[C@H](C)O4)[C@H](C)O3)[C@H](C)O2)c2c(cc3c(c2O)C(=O)c2c(O)cccc2C3=O)[C@@H]1C(=O)OC`, the “protection, negative = more death” value was -71% (inactive). The figure for `Cc1nc(N)sc1-c1ccnc(Nc2ccc(N3CCOCC3)cc2)n1` is -31.2% (inactive); for `C=CCCCCCCCCC(=O)O` it is 5.55% (inactive).

For the molecule `O=S(=O)(O)c1ccc2nc(-c3ccccc3)[nH]c2c1`, the “protection, negative = more death” value is 2.17% (inactive).
